VLA-4 inh – inhibition in a human VLA-4 binding assay; VLA-4 expressing cells, ligand binding flow cytometry; inhibition, % (about 7 µM as worked out from the volumes in the protocol); hit rate 0.2% among 330,000; AID 2557; in the data active means inhibition above about 50%
GRK2 aptamer HTS – human GRK2 inhibition via aptamer displacement. bead flow cytometry, FAM-aptamer displacement from GRK2. inhibition of aptamer binding, % at 10 µM. AID 488847. P25098. hit rate 0.59% among 330,000;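 active means inhibition of aptamer binding above 40%, roughly 3 SD of noise, on plates passing a quality check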;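 further: median bead fluorescence of bound FAM aptamer so fluorescent compounds give negative values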
A1 inh – inhibitors of the anti-apoptotic protein A1, read as caspase activation | caspase activation, % (test concentration not listed) | MEF A1-2A-BIM cells, Caspase-Glo 3/7 luminescence, 3 h; percent of clofoctol response, vehicle zero | hit rate 0.066% among 330,000;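 active means over half of replicate activation scores above 10%, or exactly half above 10 with the replicate mean above 10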
B2AR ag – human beta-2 adrenergic receptor agonism by FAP; P07550; Am2.2-beta2AR cells, FAP receptor internalization, flow cytometry; response, % (no concentration beside the values); hit rate 0.43% among 340,000;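 active means response above a set limit, near 3 SD of response in nonfluorescent compounds, cut at about 42% in these data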
NTR1 ag – agonists of human neurotensin receptor NTR1. P30989. NTR1-U2OS beta-arrestin-GFP spot imaging, agonist mode. activation, % at 20 µM. hit rate 0.17% among 330,000. AID 493036;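 active means activation at or above 40% of the spot to cytoplasm intensity ratio, with at least 20 cells analyzed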
Target sequence (P30989 whole entry, looked up): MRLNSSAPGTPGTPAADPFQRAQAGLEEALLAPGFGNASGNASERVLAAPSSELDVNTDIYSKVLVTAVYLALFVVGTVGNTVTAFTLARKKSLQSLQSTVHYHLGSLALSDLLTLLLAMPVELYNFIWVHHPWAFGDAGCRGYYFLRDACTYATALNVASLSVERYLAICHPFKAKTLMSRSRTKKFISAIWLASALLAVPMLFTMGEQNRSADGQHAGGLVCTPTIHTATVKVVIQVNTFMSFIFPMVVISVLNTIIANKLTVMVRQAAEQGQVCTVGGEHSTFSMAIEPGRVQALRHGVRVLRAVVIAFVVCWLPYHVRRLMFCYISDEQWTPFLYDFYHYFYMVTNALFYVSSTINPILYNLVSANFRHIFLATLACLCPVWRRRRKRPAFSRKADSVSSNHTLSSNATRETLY
GRK2 CP1 – human GRK2 inhibition confirmation, cherry pick 1. shares compounds with GRK2 aptamer HTS. bead-bound GRK2, FAM-aptamer displacement, flow cytometry. aptamer displacement, % at 10 µM. hit rate 4% among 2,000. AID 504451;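 active means aptamer displacement above 40%, near three times the noise of non-fluorescent compounds, on plates passing quality checks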;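 further: negative values mostly reflect intrinsic compound fluorescence rather than true enhancement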
Aptamer quench SP – quenches fluorescent RNA aptamer, GRK2 hit artifact. Carboxyfluorescein RNA aptamer on beads, flow cytometry quenching; stronger effect = lower value. shares compounds with GRK2 aptamer HTS. 2,000 tested, under 10 active. fluorescence response (% of DMSO), % at 10 µM;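 active means compounds that quench the bead-bound fluorescent RNA probe, cutting fluorescence to under half of the solvent control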;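 further: counterscreen run without GRK2 so only probe quenching by compound is measured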
GRK2 confirm 2 – human GRK2 inhibition confirmation, cherry pick 2. shares compounds with GRK2 aptamer HTS. bead-bound GRK2, FAM-aptamer displacement, flow cytometry. inhibition of aptamer binding, % at 10 µM. 360 tested, under 10 active;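 active means inhibition of aptamer binding above 40%, about triple the noise seen with nonglowing compounds, on plates passing quality control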;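 further: negative values mostly come from compounds that fluoresce themselves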
FAM quench SP – quenches fluorescent RNA aptamer, GRK2 hit artifact; shares compounds with GRK2 aptamer HTS; carboxyfluorescein RNA aptamer beads, flow cytometry quenching; stronger effect = lower value; fluorescence response vs DMSO, % at 10 µM; 360 tested, under 10 active; AID 588494;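 active means response vs DMSO under 50%, meaning signal dropped by over half, treated as fluorescence quencher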;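 further: labelled aptamer on streptavidin beads without GRK2 as a quench counter-screen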
Hits are given with their value; . = inactive; / = no result given. Sampled rows, rich in hits. Any-hit rate of the full collection: about 1.3%.

SMILES	VLA-4 inh	GRK2 aptamer HTS	A1 inh	B2AR ag	NTR1 ag	GRK2 CP1	Aptamer quench SP	others
CN(C)CCCn1c(SCc2c(Cl)cccc2Cl)nnc1-c1ccncc1	.	44.0	.	.	.	/	/	GRK2 confirm 2=.;FAM quench SP=.
CCc1cccc(C)c1NC(=O)CC1Oc2ccc(C)cc2NC1=O (stereo unspecified)	.	49.0	.	.	.	/	/	GRK2 confirm 2=.;FAM quench SP=.
CCOc1ccc(NC(=O)CN(C)C(=O)COc2cccc3c2OC(C)(C)C3)cc1OCC	.	98	.	.	.	.	.
C/C(=C\C(=O)c1ccc(C)cc1)Nc1cccc(O)c1	.	.	.	.	.	.	.
COCCOC(=O)C1=C(C)N=C2SCCC(=O)N2C1c1cccs1 (stereo unspecified)	.	81	.	.	.	.	.
COc1cccc(NC(=O)CN(C)C(=O)CCNC(=O)c2ccccc2OC)c1	/	/	/	.	/	/	/
CC(C)(C(=O)c1ccccc1)/[N+]([O-])=C/c1ccc(Br)cc1	.	60	.	.	.	.	.
O=C(Nc1ccsc1C(=O)O)c1cccc(Oc2ccccc2)c1	.	.	.	.	.	/	/
CN(C)S(=O)(=O)c1ccc2c(c1)nc(CCC(=O)NCCc1ccc(Cl)cc1)n2C	.	.	.	.	.	/	/
Cc1c(NS(=O)(=O)c2ccccc2)c(=O)n(-c2ccccc2)n1C	.	.	.	.	.	/	/
O=C(COC(=O)/C=C/c1ccc(Cl)cc1)NC1CC1	.	.	.	.	.	/	/
COc1ccc(CNC(=O)C2CCCN(S(=O)(=O)c3c(C)noc3/C=C/N(C)C)C2)cc1 (stereo unspecified)	.	.	.	.	.	.	.
O=C(NCc1ccc(Cl)cc1)N1CCOCC1	.	.	.	.	.	/	/
O=C(NCc1ccccc1Cl)C1CCCN(S(=O)(=O)c2cccc3nonc23)C1 (stereo unspecified)	.	.	.	.	.	.	.
Cc1ccc(C(=O)NCCCNCCCNC(=O)c2ccc(C)nc2)cn1	.	45.0	.	.	.	.	.
O=C(CSc1nnc(-c2ccc(O)cc2)n1-c1ccccc1)CC(=O)Nc1ccccc1	.	92	.	.	.	/	/	GRK2 confirm 2=.;FAM quench SP=.
O=c1nc(Nc2ccc(Br)cc2)sc2ccc([N+](=O)[O-])cc12	.	42	.	.	.	.	.
O=c1cc(OCc2ccccc2)cc[nH]1	.	43	.	.	.	/	/	GRK2 confirm 2=.;FAM quench SP=.
O=C(O)CCNc1cc(N2CCN(C(=O)c3ccco3)CC2)c2noc3c2c1C(=O)c1ccccc1-3	.	83.0	.	.	.	.	.
CN(C(=O)c1ccccc1Cl)c1ccccc1C(=O)NCCc1ccccc1	.	.	.	.	.	/	/
O=C(Nc1cccc(S(=O)(=O)NC2=NCCC2)c1)C1CC(=O)N(c2ccc3c(c2)OCCO3)C1 (stereo unspecified)	.	.	.	.	.	.	.
Nc1ncnc2c1ncn2[C@@H]1O[C@H](CNC(=O)[C@@H]2C[C@H](F)CN2)[C@@H](O)[C@H]1O	/	.	/	.	.	/	/
Cc1ccccc1N1CC(C(=O)N2CCCCCC2)CC1=O (stereo unspecified)	.	65.0	.	.	.	.	.
CC(C)NC(=O)CC1(C(=O)NCc2ccc(Cl)cc2)CCCC1	.	50	.	.	.	/	/	GRK2 confirm 2=.;FAM quench SP=.
Nc1nonc1-n1nnc(C(=O)N/N=C/c2ccccc2Br)c1CN1CCCC1	.	.	.	.	.	/	/
SMILES	VLA-4 inh	GRK2 aptamer HTS	A1 inh	B2AR ag	NTR1 ag	GRK2 CP1	Aptamer quench SP	others
COC(=O)c1ccc2c(c1C(=O)OC)CN(S(=O)(=O)C(C)(C)C)[C@H]2CCO	/	/	/	.	/	/	/
NC(=O)c1ccc(SCC(=O)OCC(=O)NCc2cccs2)c([N+](=O)[O-])c1	.	.	.	.	.	/	/
O=C(c1ccc(-c2ccccc2)c(F)c1)C1CCCN(CCCn2cccn2)C1 (stereo unspecified)	.	.	.	.	.	.	.
COc1cccc(CNc2ccc3[nH]c(=O)[nH]c3c2)c1OCc1ccccc1F	.	91	.	.	.	.	.
Cc1ccc2c(c1)Oc1ccc(NC(=O)CCl)cc1C(=O)N2	.	41	.	.	.	.	.
Cc1cccc(N2CC(C(=O)Nc3ccc(S(=O)(=O)N4CCOCC4)cc3)CC2=O)c1C (stereo unspecified)	.	.	.	.	.	/	/
Cc1nnc(NC(=O)CSc2cn(CCNC(=O)c3ccccc3)c3ccccc23)s1	.	.	.	.	.	/	/
O=c1[nH]c(CN2CCN(C/C=C/c3ccccc3)CC2)nc2ccccc12	.	.	.	.	.	/	/	GRK2 confirm 2=.;FAM quench SP=.
Cc1ccnc(NC(=O)COC(=O)c2ccc(F)cc2F)n1	.	.	.	.	.	.	.
Cc1c(NC(=O)C(C)OC(=O)c2cccc(S(=O)(=O)N3CCOCC3)c2)c(=O)n(-c2ccccc2)n1C (stereo unspecified)	.	76	.	/	.	.	.
O=C(O)C(O)Cc1c[nH]c2ccccc12 (stereo unspecified)	.	67	.	.	.	.	.
Cn1cc(CN2CCc3sccc3C2)c(-c2ccccc2F)n1	.	.	.	.	.	/	/
Cc1cc2c(c(=O)n1C1CC1)C(c1cccc(Cl)c1)C(C#N)=C(N)O2 (stereo unspecified)	.	93	.	.	.	.	.
NC(=O)c1ccsc1NC(=O)COC(=O)CNC(=O)c1ccc(F)cc1	.	55	.	.	.	.	.
Cc1noc(/C=C/N(C)C)c1S(=O)(=O)N1CCCC(C(=O)NCc2ccccc2Cl)C1 (stereo unspecified)	.	.	.	.	.	.	.
Oc1ccc(-c2csc(-c3c[nH]c4ccccc34)n2)c(O)c1	.	.	.	.	.	/	/
CC(C(=O)Nc1ccon1)N1C(=O)c2ccccc2S1(=O)=O (stereo unspecified)	.	95	.	.	.	.	.
CC(=O)Oc1ccc2c(=O)c(-c3ccccc3)coc2c1	.	.	.	.	.	.	.
CC(=O)N/C(=N\c1nc(C)cc(C)n1)Nc1ccccc1Cl	/	/	/	.	.	/	/
CC1(C)CC(NC(=O)c2cc(S(=O)(=O)N3CCOCC3)c(Cl)cc2Cl)CC(C)(C)N1	.	.	.	.	.	/	/
CCC(C)Nc1nc2c(c(=O)[nH]c(=O)n2C)n1CCC(C)C (stereo unspecified)	.	52	.	.	.	.	.
Cc1cccc(OCCCC(=O)Nc2nccs2)c1C	.	.	.	.	.	/	/
CN(C)/C=C/C(=O)c1ccc(Cl)c([N+](=O)[O-])c1	.	.	.	.	.	/	/

Bioassay records: PubChem BioAssay, several laboratories
